{"source": "PubChem BioAssay AID720579", "about": "(National Center for Advancing Translational Sciences (NCATS), 2013)", "note": "About 1,900 (0.61%) of roughly 310,000 compounds were called active. About 8% were inconclusive and are not listed. The sample holds actives, similar compounds and a random draw of the others, so the mix is not that of the screen. The call rests on the fitted dose curve; tested in A549 cells. On the % scale 0 is the no-effect control and ±100 the full control effect; potency means the concentration at half of the fitted maximal effect.", "data": [{"assay": "qHTS for Stage-Specific Inhibitors of Vaccinia Orthopoxvirus: mCherry Reporter Primary qHTS; further: nearly all actives have a fitted effect of over 35% in size", "conditions": "Vaccinia virus mCherry reporter infection, fluorescence; series mostly up to 36.5 µM; activity change, negative = inhibition: at the top concentration", "values": [{"smiles": "CN(C)S(=O)(=O)c1cccc(NC(=O)Cc2ccsc2)c1", "Potency": "12.6 µM (active)"}, {"smiles": "O=C(CCCN1C(=O)/C(=C/c2ccco2)SC1=S)Nc1ccccc1", "activity change, negative = inhibition": "-12.4% (inactive)"}, {"smiles": "CN(C(=O)c1cccc(NC(=O)Cc2cccc([N+](=O)[O-])c2)c1)C1CCCCC1", "Potency": "10 µM (active)"}, {"smiles": "CCCCCNC(=O)Cc1ccc(OC)cc1", "activity change, negative = inhibition": "-17% (inactive)"}, {"smiles": "Cc1ccc(SCc2c(C(=O)N/N=C/C3CC=CCC3)nnn2-c2nonc2N)cc1", "note": "(centres undefined)", "activity change, negative = inhibition": "-18.1% (inactive)"}, {"smiles": "Cc1nn(-c2ccccc2)c(C)c1NC(=O)COC(=O)Cc1ccccc1", "activity change, negative = inhibition": "-14.2% (inactive)"}, {"smiles": "CCOC(=O)[C@]12CCCC=C1N(CCC1=CCCCC1)C(=O)[C@H](CC(=O)N1CCCCC1)C2", "outcome": "inactive"}, {"smiles": "NC(=O)Nc1ccc(/C=C/c2ccnc3ccccc23)cc1", "activity change, negative = inhibition": "21.3% (inactive)"}, {"smiles": "C#CCNc1ccc(C(=O)OCC)cc1", "activity change, negative = inhibition": "-9.77% (inactive)"}, {"smiles": "O=C(N/N=C/c1ccc2c(c1)OCO2)c1ccc(Cn2cc([N+](=O)[O-])cn2)o1", "activity change, negative = inhibition": "-29.5% (inactive)"}, {"smiles": "CCOC(=O)[C@]12CCCC=C1N(Cc1cccc3ccccc13)C(=O)[C@H](CC(=O)NCC13CC4CC(CC(C4)C1)C3)C2", "activity change, negative = inhibition": "-0.908% (inactive)"}, {"smiles": "O=C(c1ccc(C(F)(F)F)cc1)N1CCC(=O)N([C@H](COCc2ccccc2)Cc2ccccc2)CC1", "activity change, negative = inhibition": "3.14% (inactive)"}, {"smiles": "COc1ccc(-c2nnc(SC(C)C#N)o2)cc1", "note": "(centres undefined)", "Potency": "11.2 µM (active)"}, {"smiles": "CC1=C(C(=O)N(C(C)C)C(C)C)CC(CC(=O)NCC2CCCCC2)C(=O)N1Cc1ccccc1", "note": "(centres undefined)", "activity change, negative = inhibition": "8.68% (inactive)"}, {"smiles": "CCN1CCN(c2ncnc3c2cnn3-c2ccc(C)c(C)c2)CC1", "activity change, negative = inhibition": "-9.72% (inactive)"}, {"smiles": "CCOC1=C2[C@@H](CN(S(=O)(=O)c3ccc(C)cc3)[C@H]2c2ccccc2F)[C@H]2C(=O)N(Cc3ccccc3)C(=O)[C@H]2C1", "activity change, negative = inhibition": "1.58% (inactive)"}, {"smiles": "CCc1nc2c(OCc3ccccc3)cccn2c1N(C)C(=O)c1ccco1", "activity change, negative = inhibition": "-10.6% (inactive)"}, {"smiles": "C=C1C=C(C(F)F)n2ncc(C(=O)NCCc3ccccc3OC)c2N1", "activity change, negative = inhibition": "-8.11% (inactive)"}, {"smiles": "COc1ccc(/C=C/C(=O)c2ccc(NS(=O)(=O)c3ccc(C)cc3)cc2)cc1O", "Potency": "12.6 µM (active)"}, {"smiles": "CC1(C(=O)O)CCN1C(=O)/C=C/c1ccccc1", "note": "(centres undefined)", "outcome": "inactive"}, {"smiles": "CCC(CC)C(C(=O)NC1CCCC1)N1CCN(c2cc(C)nc3ccccc23)CC1", "note": "(centres undefined)", "activity change, negative = inhibition": "19.7% (inactive)"}, {"smiles": "CC(NC(=O)c1ccccc1)C(=O)Nc1ccccc1", "note": "(centres undefined)", "activity change, negative = inhibition": "-16.4% (inactive)"}, {"smiles": "CC(=O)Nc1ccc(C=CC(=O)c2ccc([N+](=O)[O-])cc2)cc1", "activity change, negative = inhibition": "-0.232% (inactive)"}, {"smiles": "C/C=C/C(=O)OCc1csc(CC(=O)Nc2ccccc2C)n1", "Potency": "5.01 µM (active)"}, {"smiles": "Cc1ccc(S(=O)(=O)Nc2nc(C)cc(N/N=C/c3ccc(O)cc3)n2)cc1", "activity change, negative = inhibition": "-6.98% (inactive)"}, {"smiles": "O=C(NC1=CC(=O)c2ccccc2C1=O)c1ccccc1", "Potency": "7.94 µM (active)"}, {"smiles": "COc1cccc(CNCCc2c[nH]c3ccccc23)c1OCc1ccccc1F", "Potency": "10 µM (active)"}, {"smiles": "Cc1c(CCO)sc[n+]1CC(=O)c1ccc2ccccc2c1", "activity change, negative = inhibition": "39.9% (inactive)"}, {"smiles": "OC[C@@H]1CN(Cc2cccs2)C[C@H](n2cnc3c(NC4CCCC4)ncnc32)O1", "activity change, negative = inhibition": "7.65% (inactive)"}, {"smiles": "CCOc1ccc(OCc2ccc(C(=O)N(C)c3ccccc3)o2)cc1", "activity change, negative = inhibition": "-11.1% (inactive)"}, {"smiles": "COc1ccc2sc(-c3ccc(N(C)C)cc3)c(-c3ccc4cc[nH]c4c3)c2c1", "activity change, negative = inhibition": "-13.9% (inactive)"}, {"smiles": "CCOC(=O)[C@]12CCCC=C1N(Cc1ccc3c(c1)OCO3)C(=O)[C@H](CC(=O)N1CCN(C(=O)c3ccco3)CC1)C2", "outcome": "inactive"}, {"smiles": "COc1ccc2[nH]c(C(=O)N3CCN(C)CC3)c(C)c2c1", "outcome": "inactive"}, {"smiles": "COCOc1cccc(CN2CCC(C)(Oc3ccc(SC)cc3)C2)c1", "note": "(centres undefined)", "activity change, negative = inhibition": "22% (inactive)"}, {"smiles": "CCC(c1nc2ccccc2[nH]1)n1c(=O)c(-c2cccs2)nc2ccccc21", "note": "(centres undefined)", "activity change, negative = inhibition": "-2.3% (inactive)"}, {"smiles": "C(=Nc1ccc(/C=C/c2ccnc3ccccc23)cc1)Nc1ccc(/C=C/c2ccnc3ccccc23)cc1", "activity change, negative = inhibition": "-8.7% (inactive)"}, {"smiles": "CCCC[C@@H]1CN=C(N)N1CCCC", "outcome": "inactive"}, {"smiles": "CCN(CC)c1ccc(/C=C/c2c(C)cnc3ccc(C)cc23)cc1", "activity change, negative = inhibition": "-7.34% (inactive)"}, {"smiles": "NC(=S)N/N=C/c1coc2cc(Cl)ccc2c1=O", "activity change, negative = inhibition": "-7.3% (inactive)"}, {"smiles": "COc1ccc(NC(=O)c2cnc(NS(=O)(=O)c3ccccc3)nc2)cc1", "outcome": "inactive"}, {"smiles": "CN1OC[C@@H]2CN(C(=O)c3ccc(-c4ccccc4)cc3)[C@H](c3ccc(-c4cccc(F)c4)cc3)C[C@@H]21", "outcome": "inactive"}, {"smiles": "COc1cccc(NC(=O)Nc2ccc(F)cc2)c1", "activity change, negative = inhibition": "-29.6% (inactive)"}, {"smiles": "Cc1cc2nc(-c3ccc(Cl)cc3)c(Cc3cccc(F)c3)n2c(C)c1Br", "activity change, negative = inhibition": "24.4% (inactive)"}, {"smiles": "O=C(NNC(=O)c1ccccc1O)c1ccccc1O", "Potency": "15.8 µM (active)"}, {"smiles": "COc1ccc(-c2ccc(C(=O)NC(C)C)c3occc23)c(C)c1", "activity change, negative = inhibition": "16.1% (inactive)"}, {"smiles": "COC(=O)c1ccc(NCc2cc(O)ccc2O)cc1", "Potency": "10 µM (active)"}, {"smiles": "C/C(=N\\NC(=O)Cc1ccc(Cl)cc1)c1ccccn1", "Potency": "5.01 µM (active)"}, {"smiles": "C=CC(=O)Nc1ccc(Nc2ccnc(Nc3ccc(N4CCN(C)CC4)cc3)n2)cc1", "Potency": "5.01 µM (active)"}, {"smiles": "COc1ccc(Cl)cc1NC(=O)CN(C)C(=O)c1cn(-c2ccccc2)nc1-c1cccs1", "activity change, negative = inhibition": "-28.8% (inactive)"}, {"smiles": "CC1(C(=O)O)CCCN(C(=O)/C=C/c2ccccc2)C1", "note": "(centres undefined)", "activity change, negative = inhibition": "6.42% (inactive)"}, {"smiles": "CCOc1ccc(S(=O)(=O)Nc2ccc(OC)nc2)cc1", "Potency": "inactive"}, {"smiles": "CC1(C(=O)NCC2CCOCC2)Cc2c(-c3cccc(C(N)=O)c3)ccnc2O1", "note": "(centres undefined)", "activity change, negative = inhibition": "5.59% (inactive)"}, {"smiles": "COc1c(Cl)cc(Cl)cc1C(=O)Nc1cccc2cccnc12", "activity change, negative = inhibition": "-4.07% (inactive)"}, {"smiles": "O=C(/C=C/c1ccc(Cl)c([N+](=O)[O-])c1)c1ccc(O)cc1", "outcome": "inactive"}, {"smiles": "CCOCCC(=O)Nc1ccc2c(c1)c(=O)n(C)n2-c1ccc2ccccc2c1", "activity change, negative = inhibition": "-4.6% (inactive)"}, {"smiles": "CC(C)=CCc1ccc(O)c(=O)cc1C(C)C", "Potency": "3.16 µM (active)"}, {"smiles": "COc1ccc2[nH]c3c(c2c1)CCN[C@H]3C", "activity change, negative = inhibition": "-21% (inactive)"}, {"smiles": "O=C1NC(Cc2ccccc2)c2nc3ccc(Br)cc3c(=O)n2-c2cc3ccccc3cc21", "note": "(centres undefined)", "outcome": "inactive"}, {"smiles": "Clc1ccc2nc(-c3ccccc3)nc(C(Cl)Cl)c2c1", "activity change, negative = inhibition": "-15.5% (inactive)"}, {"smiles": "CN(C)S(=O)(=O)c1cccc(NC(=O)COC(=O)/C=C/c2cccs2)c1", "activity change, negative = inhibition": "-12.8% (inactive)"}, {"smiles": "O=C(Nc1ccc(Cl)cn1)c1ccccc1-c1ccccc1", "activity change, negative = inhibition": "-7.03% (inactive)"}, {"smiles": "COc1ccc(NC(=O)CN2C(=O)NC(C)(c3ccccc3)C2=O)cn1", "note": "(centres undefined)", "outcome": "inactive"}, {"smiles": "CCCCC(CCCC)c1ccc(C=Nc2ccc(/C=C/c3ccnc4ccccc34)cc2)cc1", "activity change, negative = inhibition": "-8.04% (inactive)"}, {"smiles": "CCCCCCCCN1C(=O)[C@H](CC(=O)NCc2cccc3ccccc23)C[C@@]2(C(=O)OC)CCCCC=C12", "activity change, negative = inhibition": "-22.5% (inactive)"}]}]}
